Data on 40 compounds can be found in PubChem BioAssay (Tox21).

Results filed as inconclusive are left out. Where a call stands in place of a potency, no number is given. Unmarked numbers belong to inactive results. Calls of active or inactive are those of the source. The call rests on the fitted dose curve; in most records, active means well fitted cell-killing curve with a large enough effect in the repeat runs; inconclusive means weak or mixed curves, or effect the other way; inactive means flat fitted curve, though single readings scatter.
Potency means the concentration at half of the fitted maximal effect.

A short description of this assay: Nuclear factor erythroid 2-related factor 2/antioxidant responsive element (Nrf2/ARE) small molecule agonists: qHTS cell viability counter screen in human keratinocytes (AID 1919968). Further: nearly all actives have a fitted effect of over 55% in size. Particulars: KeratinoSens HaCaT ARE cells viability, CellTiter-Fluor, 24 h; series mostly up to 92.4 µM. Summed up:
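Viability counter-screen: KeratinoSens reporter cells, DMSO-delivered compounds, 23 h at 37 C, CellTiter-Fluor fluorescence.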
For the compound `C=Cc1c(C)c2cc3[nH]c(cc4nc(cc5nc(cc1[nH]2)C(C)=C5CCC(=O)O)C(CCC(=O)O)=C4C)c(C)c3C=C`, the Potency result was “inactive”.
Turning to `CCCCCCCOC(=O)CCC`, the Potency entry was “inactive”.
With `CCCCCCCCC(=O)OCC(C)OC(=O)CCCCCCCC` (stereo not given), the Potency result is “inactive”.
Turning to `CCN1/C(=C/C=C/c2sc3ccccc3[n+]2CC)Sc2ccccc21`, the Potency is 3.26 µM (active).
Turning to `c1cnc(N2CCN(Cc3ccc4c(c3)OCO4)CC2)nc1`, the Potency entry was “inactive”.
Regarding `C=C[Si]1(C)O[Si](C)(C=C)O[Si](C)(C=C)O[Si](C)(C=C)O1` (stereo not given), the Potency entry is “inactive”.
On the same count and under the same terms, the entry for `CCN(Cc1cccnc1)C(=O)c1cccc(Cl)c1[C@]1(C)C(=O)N(Cc2ccc(OC)cc2OC)c2ccc(Cl)cc21` is “inactive”; for `CCCNC(C)(C)COC(=O)c1ccccc1` it is “inactive”; for `CCCCCCCCCCl` it is “inactive”.
As for `CCCCCC(C)OC(=O)COc1ccc(Cl)c2cccnc12` (stereo not given), the Potency result was “inactive”.
Regarding `O=C(N[C@H](CO)[C@H](O)c1ccc([N+](=O)[O-])cc1)C(Cl)Cl`, the Potency entry was “inactive”.
Regarding `CC(=O)Nc1ccc(/C=N/NC(N)=S)cc1`, the Potency result is “inactive”.
On to `C=O`, for which the Potency result was “inactive”.
As for `CC(C)(C)C1=CC(=O)C=C(C(C)(C)C)C1=O`, the Potency result is “inactive”.
For the compound `C=CC(=C)CCCC(C)(C)OC(C)=O`, the Potency entry is “inactive”.
In the case of `CC/C=C\CCCCCCCCCCOC(C)=O`, the Potency entry is “inactive”.
For the compound `Oc1ccc(C2(c3ccc(O)cc3)CC3CC2C2CCCC32)cc1` (stereo not given), the Potency was 29.4 µM (active).
Regarding `O=c1[nH]c(=O)n([C@H]2C[C@H](O)[C@@H](CO)O2)cc1C(F)(F)F`, the Potency entry is “inactive”.
On to `Cc1cc(O)c2c(O)c3c(O)cccc3cc2c1`, for which the Potency result is “inactive”.
In the case of `Cc1ccc(Br)cc1`, the Potency result was “inactive”.
`CC1CCC(CO)CC1` (stereo not given): the Potency entry is “inactive”.
Consider `C=Cc1ccc(OC(C)=O)cc1`, for which the Potency result is “inactive”.
As for `Nc1ccc(/C=C/c2ccc(N)cc2S(=O)(=O)O)c(S(=O)(=O)O)c1`, the activity change, negative = cytotoxicity is -4.83% [at 0.349 µM].
With `Cc1cccc(N(C)C(=S)Oc2ccc3c(c2)C2CCC3C2)c1` (stereo not given), the Potency entry is “inactive”.
Same read-out and setting: the entry for `Cc1c(N)cccc1N` is “inactive”.
As for `CCC(CC)CO`, the Potency entry is “inactive”.
The same measure, in the same setting: the entry for `Cc1c(N)c(=O)n(-c2ccccc2)n1C` is “inactive”.
Regarding `N/C(=N\N=C\c1ccc(Cl)cc1)N/N=C/c1ccc(Cl)cc1`, the Potency was 26.6 µM (active).
On to `O=C(NN1CCCC1)NS(=O)(=O)c1ccc(Cl)cc1`, for which the Potency entry is “inactive”.
On the same count and under the same terms, the entry for `C=C[Si](OC(C)=O)(OC(C)=O)OC(C)=O` is “inactive”; for `O=C1C=CC(=O)N1` it is 28 µM (active).
On to `CSc1ccc(Oc2ccc(S(N)(=O)=O)cc2CN(C)C)cc1C`, for which the Potency entry is “inactive”.
Same read-out and setting: the entry for `CCc1ccc2c(c1)C(=O)c1ccccc1C2=O` is “inactive”; for `Cc1ccccc1S` it is “inactive”.
As for `OCCOCC#CCOCCO`, the Potency entry is “inactive”.
Turning to `Cc1ccc(O)c2ncccc12`, the Potency was 2.66 µM (active).
Turning to `COC(OC)(C(=O)c1ccccc1)c1ccccc1`, the Potency result is “inactive”.
For `Cc1c(Nc2ncccc2C(=O)O)cccc1C(F)(F)F`, the Potency entry was “inactive”.
In the case of `CC1(C)[C@@H](O)CC[C@]2(C)[C@H]3C(=O)C=C4[C@@H]5C[C@@](C)(C(=O)O)CC[C@]5(C)CC[C@@]4(C)[C@]3(C)CC[C@@H]12`, the Potency was 67.8 µM (active).
Same read-out and setting: the entry for `CCCCCCCCS(=O)(=O)O` is “inactive”.
